Compound activity deposited in PubChem by several laboratories.
V-ATPase pHluor: yeast V-ATPase proton transport regulation by pHLuorin; S. cerevisiae, pHLuorin cytosolic pH fluorescence; response, % at 10 µM; actives 0.37% (n = 350,000); AID 504577; in the data active = response mostly above about 7.3%, no sharp cut-off; inactive = mostly below about 5.4%; also: actives read high
TIM10 inh: inhibits growth of TIM10 yeast strain; S. cerevisiae TIM10 strain growth, BacTiter-Glo luminescence, 24 h; inhibition, % at 10 µM; actives 1.4% (n = 330,000);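 active = inhibition of 40% or more at the single tested concentration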;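 also: wild-type TIM10 isogenic control strain grown at permissive 25 °C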
PfHsp90 set2: reduces growth (ATP signal) of yeast expressing P. falciparum Hsp90; actives 0.32% (n = 310,000); AID 504621; S. cerevisiae expressing PfHsp90, BacTiter-Glo ATP, 48 h; yeast lacking PDR1 and PDR3 efflux regulators; inhibition, % at 9.4 µM;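 active = every replicate shows inhibition above about 80%, whatever the replicate mean, limit read from the data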;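 also: 0% = DMSO neutral controls and 100% = 20 µM radicicol positive controls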
tim23-1 inh: growth inhibitors of tim23-1 mutant yeast | actives 1.3% (n = 330,000) | S. cerevisiae tim23-1 growth, BacTiter-Glo luminescence, 24 h | inhibition, % at 20 µM;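 active = growth inhibition of the mutant yeast at or above 50%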;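 also: temperature-sensitive mutant grown at 25 °C; plate controls were DMSO-treated mutant yeast for no effect and medium wells lacking yeast for full effect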
tim10-1 inh: growth inhibitors of tim10-1 mutant yeast. AID 463190. S. cerevisiae tim10-1 ts strain growth, BacTiter-Glo, 24 h. inhibition, % at 20 µM. actives 2.2% (n = 330,000);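 active = inhibition of at least 40%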;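 also: mutant grown at 25 °C; 0% = DMSO wells with yeast and 100% = wells holding no yeast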
SKKanGAS inh: inhibitors of SKKanGAS S. pyogenes growth in kanamycin (SK-promoter or general growth effect); BacTiter-Glo, 6 h; inhibition, % at 7.5 µM; actives 1.3% (n = 300,000); AID 1662;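 active = mean replicate score, as percent of positive control median, at least 50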;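 also: strain carries kanamycin resistance gene driven by streptokinase promoter and grows in 40 µg/ml kanamycin; loss of luminescence reflects streptokinase promoter inhibition or plain growth inhibition; 0% = median of DMSO wells and 100% = positive control at its reference dose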
tim10-1 confirm: confirmation of tim10-1 mutant yeast growth inhibitors; shares compounds with tim10-1 inh; S. cerevisiae tim10-1 ts strain growth, BacTiter-Glo, 24 h; inhibition, % at 20 µM; actives 56% (n = 7,400); AID 463213;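 active = inhibition of yeast growth at or above a set limit in either of two repeat tests at 20 µM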;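 also: tim10-1 mutant grown at permissive 25 °C to find synthetic lethal compounds; 0% = DMSO yeast wells and 100% = medium wells without yeast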
* = called active by the depositor; x = not tested or not shown. Rows were chosen to be rich in hits. Some 4.6% of all compounds tested hit in one or more screens of this group.

SMILES	V-ATPase pHluor	TIM10 inh	PfHsp90 set2	tim23-1 inh	tim10-1 inh	SKKanGAS inh	tim10-1 confirm
O=C(Nc1nc(-c2ccc(Cl)s2)cs1)c1cccs1	4.4	36.2	33.1	49.4	41.9*	26.4	10.7
O=C(COC(=O)c1cccnc1)Nc1ccc2c(c1)OCO2	0.1	-19.6	5.5	-4.3	-16.6	0.0	x
O=C(CSc1nncs1)Nc1nnc(-c2ccccc2)o1	4.0	5.0	0.0	-5.4	-17.8	-8.7	x
CCOC(=O)c1cc(-c2ccncc2)nc2c1c(C)nn2-c1ccccn1	1.8	34.5	-35.7	44.9	45.3*	10.1	33.9*
CCCCNC(=O)C(=O)Nc1cc2c3c(c1)CCC(=O)N3CCC2	-0.9	-30.9	10.6	-15.5	43.2*	-2.6	-34.9
Cc1ccsc1/C=N/NC(=O)c1ccc(Cn2cc(Br)cn2)o1	2.7	-10.7	-13.1	-9.5	-11.9	-8.9	x
Clc1ccc(Cn2c(-c3cccnc3Cl)nc3ccccc32)c(Cl)c1	1.5	21.9	9.6	22.2	42.0*	1.9	11.7
CCNc1nnc(CSc2nc3ccccc3s2)s1	-4.5	30.7	15.9	44.9	44.4*	0.9	38.8*
CC1(C(=O)NC(=S)N(CCC#N)c2ccccc2)CC1(Cl)Cl (stereo not drawn)	-1.9	2.7	x	-1.4	12.7	2.3	x
Cc1ccc(C2CC(=O)C=C(Nc3ccc(Cl)cc3)C2)cc1 (stereo not drawn)	-3.1	24.9	9.3	21.1	19.6	1.5	x
CCC(C)NC(=O)c1ccc(NC(=O)C2=C(C)OCCS2)cc1 (stereo not drawn)	-1.1	-11.0	-2.1	12.7	16.7	0.1	x
CCn1nc(C)c(NS(=O)(=O)c2ccccc2)c1C	3.9	16.5	14.7	13.1	12.2	1.9	x
CC1CCCCN1S(=O)(=O)c1ccc(C(=O)Nc2nnc(C3=COCCO3)o2)cc1 (stereo not drawn)	-3.1	-3.6	-25.8	-9.4	-6.8	16.3	x
Cc1nn(-c2ccc(Cl)cn2)c2c1C(=O)CC(C)(C)C2Br (stereo not drawn)	-2.8	x	-6.8	x	x	x	x
CCc1ccc2[nH]c(=O)c(C(c3nnnn3Cc3ccccc3)N3CCOCC3)cc2c1 (stereo not drawn)	9.5	-3.1	3.0	12.6	29.8	-5.7	x
COCCN(CC(=O)Nc1cccc(C)c1C)C(=O)c1cc(-c2ccncc2)nc2ccccc12	3.3	0.4	0.2	13.7	-0.2	x	x
O=C1CC(NS(=O)(=O)c2ccc([N+](=O)[O-])cc2)CN1c1cccc(F)c1 (stereo not drawn)	-0.3	1.6	x	7.5	28.6	6.6	x
CCCOP(=O)(c1ccc(N(C)C)cc1)C(Nc1ccccc1)c1ccc(C)cc1 (stereo not drawn)	1.2	19.5	8.6	23.4	25.1	19.6	x
Cc1nnc(-c2cccc(Br)c2)c2cn(-c3cccc(Br)c3)nc12	1.5	18.8	27.2	1.7	28.2	28.8	x
S=C1NC(c2ccccc2)=CC(c2ccccc2)N1 (stereo not drawn)	0.5	-11.1	17.5	20.2	24.5	-2.1	x
CCOC(=O)CSc1cc(-c2ccccc2)nc2ncnn12	4.5	33.6	9.0	35.9	43.7*	-13.6	34.5*
CC(=O)Nc1ccc(Nc2ncnc3c2cnn3-c2ccccc2)cc1	4.7	27.4	x	23.6	-7.0	-4.0	x
CCN(CC)CCCN(C(=O)c1ccco1)c1nc(-c2ccc(Cl)cc2)cs1	1.0	15.0	-4.1	16.9	40.7*	-3.0	23.4
COc1ccc(-c2oc3ncnc(NCCCN(C)C)c3c2-c2ccc(OC)cc2)cc1	5.4	18.6	-6.9	16.9	40.1*	0.6	42.0*
CC1CCN(Cc2nnnn2-c2ccc(Cl)cc2)CC1	4.3	17.3	-2.2	49.5	56.5*	0.0	36.8*
SMILES	V-ATPase pHluor	TIM10 inh	PfHsp90 set2	tim23-1 inh	tim10-1 inh	SKKanGAS inh	tim10-1 confirm
Cc1cc(N2CCOCC2)nc2ccc(NC(=S)NCCC(C)C)cc12	-0.5	12.4	16.1	27.1	43.7*	-0.8	28.5*
S=C(Nc1ccc(Br)cc1)Nc1ccc2c(c1)OCCO2	4.0	14.6	4.5	33.9	44.9*	-2.2	3.4
CCOC(=O)C1=CC[C@@H](c2cc(OC)c(OC)c(OC)c2)N(S(=O)(=O)c2ccc(C)cc2)[C@H]1C(=O)OCC	-0.6	2.5	7.6	21.2	15.0	x	x
O=C1C(c2ccc(F)cc2)N(Cc2ccc3c(c2)OCO3)C(=O)CN1C1CCCCC1 (stereo not drawn)	3.3	17.0	-14.8	29.4	40.4*	7.2	30.1
Cc1ccc2nc(NC(=O)COC(=O)c3ccco3)sc2c1	-1.4	30.9	x	16.6	7.5	8.0	x
Cc1cccc(C2Nc3cccc4cccc(c34)N2)c1	-2.7	35.9	-11.9	41.0	40.7*	4.9	23.6
Cc1sc2nc[nH]c(=S)c2c1-c1ccccc1	1.4	25.2	-20.0	-4.2	40.1*	7.1	-1.3
OC(COc1ccc2ccccc2c1Br)Cn1cnc(-c2ccccc2)c1 (stereo not drawn)	1.4	-6.0	-25.1	8.4	43.5*	55.8*	44.0*
O=C(NCCN1CCOCC1)c1ccc(/C=C2\Sc3ccccc3N(Cc3ccccc3F)C2=O)cc1	-2.4	13.3	26.1	32.5	33.4	9.8	x
Cc1nc2cc(C(=O)OCC(=O)NC3CCS(=O)(=O)C3)ccc2n1-c1ccccc1 (stereo not drawn)	-1.6	-2.9	-6.4	6.2	2.7	4.6	x
CCOc1ccc(NC(=O)CN(C)C(=O)c2cc3c(s2)CCC(C)C3)cc1OCC (stereo not drawn)	-5.3	11.6	x	24.7	19.6	x	x
O=C(COC(=O)C12CC3CC(CC(Br)(C3)C1)C2)Nc1c(F)cccc1F	-2.9	27.4	-2.6	42.4	29.1	x	x
CCOC(=O)c1c(-c2ccc(-c3ccccc3)cc2)csc1NC(=O)CNCCN(C)C	2.9	-14.7	5.3	48.5	43.0*	111.8*	25.1
CCOc1cc(N2CCOCC2)c(OCC)cc1NC(=O)COC(=O)CCOc1ccc(C)cc1	2.0	39.2	-1.0	45.1	41.1*	-8.6	28.8*
CC(C)(C)c1ccc(/C([O-])=C(/C(=S)NCc2ccco2)[n+]2ccccc2)cc1	x	-3.5	x	19.8	22.9	4.2	x
CCOC(=O)c1c(C2COc3ccccc3O2)csc1N (stereo not drawn)	3.0	10.0	17.4	20.7	45.3*	3.5	15.0
CC(Oc1cccnc1[N+](=O)[O-])C(=O)Nc1ccc(Cl)cn1 (stereo not drawn)	3.3	-1.1	27.6	29.2	16.2	x	x
COc1ccc(CCNC(=O)CCc2ccc(S(=O)(=O)NC(C)C)cc2)cc1	-2.6	-6.6	-38.0	7.4	-8.0	3.6	x
CC1CCCCC1NC(=O)CN1CCC(NC(=O)C(C)(C)C)CC1 (stereo not drawn)	3.0	x	x	x	x	x	x
